Screening data (PubChem)
This is a sample that favours compounds with a hit; in the whole collection about 1.5% have one here.
IL1B cytotox: HUVEC cytotoxicity counter-screen, IL-1B stimulated | HUVEC cell count loss, Hoechst imaging | cell count reduction, % at 2 µM | hit rate 0.41% among 94,000;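 active = cell count reduction more than 3 SD above the screen-wide mean, cut at about 70% in these data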
TNFa cytotox: HUVEC cytotoxicity counter-screen, TNF alpha stimulated. HUVEC TNFalpha-stimulated, Hoechst cell count, imaging. cell count reduction, % at 2 µM. hit rate 0.17% among 93,000. AID 848;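 active = cell count reduction exceeding the screen mean by over 5 SD, scaled to untreated wells per plate, cut at about 78% in these data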;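 also: cells counted after 24 h of TNF alpha exposure following the 1 h pretreatment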
VCAM1 TNFa inh: reduces TNF alpha induced VCAM1 expression in HUVEC | HUVEC TNFa-induced VCAM-1 immunofluorescence, high-content imaging | hit rate 0.48% among 95,000 | AID 802 | inhibition, % at 2 µM;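 active = inhibition above the batch mean plus 3 SD, with images confirmed as a hit by eye, cut at about 37% in these data; inconclusive = inhibition above that limit but hit not confirmed in images; inactive = inhibition not above that limit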
IL1B NFkB inh: blocks IL-1B driven NFkB nuclear translocation in HUVEC cells | AID 796 | HUVEC IL-1B NFkB p65 nuclear translocation imaging | hit rate 0.43% among 94,000 | inhibition, % at 2 µM;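 active = inhibition above about 30% together with a positive call from visual inspection of the well image, limit read from the data; inconclusive = inhibition above a set limit but visual check negative; inactive = inhibition not above a set limit, visual check negative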;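 also: nuclear over cytoplasmic p65 intensity ratio measured by imaging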
NFkB transloc pot: enhances IL-1B driven NFkB nuclear translocation | activation, % at 2 µM | hit rate 0.3% among 94,000 | HUVEC IL-1B NFkB p65 nuclear translocation imaging;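 active = activation above 40%, about the mean plus 3 SD, also judged a hit on visual image review; inconclusive = activation above 40% but not a hit on visual review; inactive = activation not above 40% and no visual hit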;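 also: percent activation is computed from the nuclear over cytoplasmic p65 intensity ratio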
Each line names hits and unclear results; the compound was inactive in the other large screens.

CC1=C(C#N)C(c2ccc3ncccc3c2)C(C#N)=C(C)N1	IL1B NFkB inh 50
CC(C)CC(c1nnnn1Cc1ccccc1)N1CCN(C(=O)c2ccco2)CC1 (stereo unspecified)	none
CCCn1c(SCC(=O)Nc2ccc(OC)cc2)nnc1-c1ccncc1	none
Cc1ccc(C(=O)Nc2cnc3sc(C)nn3c2=O)cc1	none
CN(C/C(O)=C(\C#N)c1ccccc1)C1CCCCC1	NFkB transloc pot 126
Cc1cccc(C(=O)Oc2ccccc2C2C[C@]3(C)CC(=O)NC3N2C(=O)c2cccc(C)c2)c1 (stereo partly specified)	TNFa cytotox 100, VCAM1 TNFa inh inconclusive
CC(=O)Nc1ccc(C(=O)CSc2nnc(Cn3nnc4ccccc43)n2C)cc1	IL1B NFkB inh 78
Cc1ccc(CNC(=O)CSc2c3c(nc4cc(Cl)ccc24)CCCC3)o1	none
COc1cc(NC(=S)NC(C)=O)ccc1NC(=O)C(C)C	TNFa cytotox 95
CCOc1ccc(-c2nnc3sc(COc4ccc(Cl)cc4)nn23)cc1	none
CCOC(=O)c1c(NC(=S)NC(=O)c2cnn(CC)c2)sc2c1CCC(C)C2 (stereo unspecified)	IL1B NFkB inh inconclusive
O=S1(=O)CC(O)C(Nc2ccccc2)C1 (stereo unspecified)	none
O=C(COc1ccc(/C=N/NS(=O)(=O)c2ccccc2)cc1)Nc1ccc(F)cc1	IL1B cytotox 84.3 (no result: TNFa cytotox)
CCCN1CCN(CCCNC(=O)c2cc3c(=O)n(C)c4ccccc4c3n2C)CC1	IL1B NFkB inh 90
CSc1nc2nccc(-c3ccc(Oc4ccccc4)cc3)n2n1	VCAM1 TNFa inh 86
Nc1nnc(CCOc2ccccc2Cl)s1	IL1B NFkB inh 61
CCCc1nc(SCC(=O)N2CCCc3ccccc32)c2c(=O)n(C)c(=O)n(C)c2n1	none
O=C(NO)c1ccc(C(=O)N(C2CCCCC2)C2CCCCC2)cc1	NFkB transloc pot 43.5
CC(NC(=O)c1ccccc1Cl)C(=O)O (stereo unspecified)	NFkB transloc pot 67
CCN(CC)CCN1C(=O)C(=O)/C(=C(/O)c2cnn(-c3ccccc3)c2C)C1c1ccc(C)o1 (stereo unspecified)	none
Cc1ccc(Oc2cc(C)nc(-c3ccccc3O)n2)cc1	none
Cn1cnc2c(N3CCCCC3)nccc21	IL1B cytotox 93
C=C(C)c1cccc(C(C)(C)NC(=O)Nc2ncccn2)c1	TNFa cytotox 95, VCAM1 TNFa inh 99
Cc1ccc(C2/C(=C(\O)c3cnn(-c4ccccc4)c3C)C(=O)C(=O)N2CCN(C)C)o1 (stereo unspecified)	TNFa cytotox 91
CCOC(=O)C1=C(c2ccccc2)O/C(=C(/C#N)C(F)(F)F)S1	VCAM1 TNFa inh 56, IL1B NFkB inh 56
CCN1CCc2c(sc(NC(=S)NC(=O)c3ccccc3)c2C#N)C1	IL1B cytotox 92.6
CCOC(=O)N1CCN(c2ncnc3c2[nH]c2ccc(F)cc23)CC1	none
Cc1[nH][nH]c(=O)c1C(c1ccc(-c2ccc(Cl)c(Cl)c2)o1)c1c(C)[nH][nH]c1=O	NFkB transloc pot 42
CS(=O)(=O)c1nc(-c2ccc(Br)cc2)cc(-c2ccccc2)c1C#N	NFkB transloc pot 77
O=C(NCCO)C(c1ccccc1)c1ccccc1	TNFa cytotox 90, VCAM1 TNFa inh 91
O=C(Oc1ccccc1)c1cccc(COC(=O)c2cnccn2)c1	IL1B cytotox 87
COc1ccc(-c2cc3ccccc3oc2=O)cc1NC(=O)c1ccc(Br)o1	none
COC(=O)c1sc2cnccc2c1N	IL1B cytotox 78
CCOC(=O)N1CCC(NC(=O)c2ccc(CS(=O)(=O)c3ccc(OC)cc3)o2)CC1	VCAM1 TNFa inh 85
Cc1ccc(S(=O)(=O)c2nc(-c3ccccc3)oc2NCc2cccnc2)cc1	IL1B NFkB inh 32.1
O=C(CC(c1ccccc1)c1ccccc1)NCC1CCCO1 (stereo unspecified)	VCAM1 TNFa inh 41
Cn1nc(-c2ccc(C(=O)N3CCN(c4ccccc4)CC3)cc2)c2ccccc2c1=O	IL1B cytotox 90, IL1B NFkB inh 99
CC(=O)c1cccc(NC(=O)NCc2cccs2)c1	NFkB transloc pot 46
COc1ccc(N2CCN(c3ncnc4c3cnn4-c3ccc(C)cc3C)CC2)cc1	none
Cn1nc(-c2ccc(OCC(=O)NCC3CCCO3)cc2)c2ccccc2c1=O (stereo unspecified)	none
CCC(C)NC(=O)C1CCCN(S(=O)(=O)c2ccc(-n3cnnn3)cc2)C1 (stereo unspecified)	none
COc1ccccc1N(CC(=O)Nc1cccnc1)S(C)(=O)=O	none
CCOc1ccc(-n2c(SCC(=O)Nc3ccc(OC)cc3)nc3c(c2=O)SCC3)cc1	TNFa cytotox 82, VCAM1 TNFa inh 60
COc1ccc(/C=N/NC(=O)CCc2c(C)n[nH]c2C)cc1O	NFkB transloc pot 55
COCCCNC(=O)CN(Cc1ccc(Cl)cc1)S(C)(=O)=O	TNFa cytotox 97.4 (no result: VCAM1 TNFa inh)
N#C/C(=C/c1ccc(N2CCCCCC2)o1)c1ccc(F)cc1	IL1B NFkB inh 44.2
COc1cccc(NC(=O)C23CCC(C)(C(=O)O2)C3(C)C)c1 (stereo unspecified)	none
CO/N=C/C(=N\Nc1ccc(C)cc1)C(=O)c1ccc(OC)cc1	VCAM1 TNFa inh 40
CC(C)CC(=O)N1CCN(Cc2ccc3c(c2)OCO3)CC1	none
CCOC(=O)Cc1[nH]nc2c1C(c1ccoc1)C(C#N)=C(N)O2 (stereo unspecified)	none
CCOC(=O)Cc1csc(SCC(=O)/C(C#N)=C(\C)N)n1	TNFa cytotox 79, VCAM1 TNFa inh 59
CN(C(=O)c1ccc(C(=O)N(C)C2CCCCC2)cc1)C1CCCCC1	none
COc1ccc(CCNc2oc(-c3ccc(OC)c(OC)c3)nc2C#N)cc1	none
CCOc1ccc(C2C(C#N)=C(C)NC3=C2C(=O)c2ccccc23)cc1 (stereo unspecified)	none
O=C(NCCCN1CCOCC1)c1cccs1	none
COc1ccc(C(=O)Nc2cc(OC)nc(OC)n2)cc1	NFkB transloc pot inconclusive
CCC1Cc2c(nc3c4c(nc(N5CCOCC5)c(C#N)c24)NC(C)=N3)O1 (stereo unspecified)	none
Cn1c(=O)c2c(SCC(=O)N3CCCc4ccccc43)nc(CC(C)(C)C)nc2n(C)c1=O	NFkB transloc pot 42.4
COc1cccc(CSc2nc3ccccc3cc2C=O)c1	IL1B cytotox 72, VCAM1 TNFa inh 90, IL1B NFkB inh 43
O=C(CSc1nnc(-c2cccs2)n1-c1ccccc1)N1CCCC1	TNFa cytotox 88
O=C(CCSc1ccccc1)NCC1CCCO1 (stereo unspecified)	none
COc1cc(NC(=O)Nc2cccc(C(C)=O)c2)cc(OC)c1OC	IL1B cytotox 72
O=C(NCCN1Cc2ccccc2C1=O)c1cccs1	none
COc1ccc(NC2CCN(C3CC(=O)N(c4ccc(F)c(Cl)c4)C3=O)CC2)cc1 (stereo unspecified)	none
CCN(CC)c1ccc(C2C(C(C)=O)C(=O)CC(C)(O)C2C(C)=O)cc1 (stereo unspecified)	none
CNC(=S)N(Cc1ccc2c(c1)OCO2)C1CC(=O)N(c2ccc(F)cc2)C1=O (stereo unspecified)	none
CCNc1nc(CC)nc2c1oc1ccccc12	none (no result: TNFa cytotox, VCAM1 TNFa inh)
Cc1ccc(C(=O)NNC(=O)CSc2nnc(-c3ccncc3)n2C)cc1	none (no result: TNFa cytotox)
